The values below come from PubChem BioAssay (EPA / NIEHS).

SMILES strings stand for the structures. Where “and” joins values, the source holds several entries; their conditions need not be identical. Equal values may be shown once. Records with an inconclusive call do not appear. A structure can be active in one record and inactive in another. Calls of active or inactive are those of the source. Rule for the calls, unless noted: active = hit-call score of the fitted dose curve at least 0.9, where 1 is the maximum; inactive = score below 0.9.

Assay [1] is described as follows: ATG_NFI_CIS: Attagene CIS-FACTORIAL HepG2 Assay for human Nuclear Factor I (NFI) (AID 2282989). The note with it: HepG2 cis-regulatory reporter, NFI response element transcription; actives raise or lower the signal. In short, it runs like this:
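Multiplexed cis-reporter system in human HepG2 cells reports native TF activity as reporter mRNA induction 24 h post-dose. Fragments labelled with 6-FAM, HpaI-digested and resolved by capillary electrophoresis; activity fitted both directions versus DMSO.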

In assay [2] the target is Myc proto-oncogene protein (Homo sapiens) (UniProt P01106). In words: ATG_Myc_CIS: Attagene CIS-FACTORIAL HepG2 Assay for human Myelocytomatosis (Myc) Proto-Oncogene Transcription Factor (AID 2282990). The following applies: HepG2, Attagene cis-reporter transcription factor activity; actives raise or lower the signal. In short, it runs like this:
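After 24 h chemical treatment of HepG2 cells carrying multiplexed cis-regulated reporter constructs, reporter transcripts quantified by RT-PCR and capillary electrophoresis of fluorescent fragments. Gain or loss fitted against DMSO baseline.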

A short description of assay [3]: ATG_NF_kB_CIS: Attagene CIS-FACTORIAL HepG2 Assay for human Nuclear Factor Kappa B (NF-kB) (AID 2282991). The note with it: HepG2 Attagene cis-factorial NF-kB reporter mRNA; actives raise or lower the signal. In short, it runs like this: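 HepG2 cells transfected with cis-promoter-driven reporter units, so endogenous transcription factor activity is measured. Reporter mRNA quantified 24 h after dosing by RT-PCR and capillary electrophoresis, with bidirectional fitting against DMSO.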

Assay [4] in a line: ATG_NRF2_ARE_CIS: Attagene CIS-FACTORIAL HepG2 Assay for human Nuclear Factor Erythroid 2 Related Factor 2 (NFR2) response to Antioxidant Response Elements (ARE) (AID 2282992).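 For AC50: reporter mRNA level measured by RT-PCR and capillary electrophoresis fluorescence.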 The note with it: HepG2 Attagene ARE/NRF2 reporter, transcription factor activity; actives raise or lower the signal. In short, it runs like this: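 Cis-factorial assay: transfected HepG2 reporter library, 24 h dosing, mRNA readout via RT-PCR/CE; DMSO-referenced bidirectional analysis.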

Assay [5] is described as follows: ATG_Oct_MLP_CIS: Attagene CIS-FACTORIAL HepG2 Assay for human Octamer-Binding Transcription Factor (Oct) (AID 2282993). The note with it: HepG2 Attagene cis-factorial Oct reporter, mRNA; actives raise or lower the signal. In short, it runs like this:
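After 24 h compound exposure, transfected HepG2 cells were lysed for total RNA; reporter-specific cDNA was PCR-amplified, fluorescently labelled and sized by capillary electrophoresis. Bidirectional curve fitting used DMSO as baseline.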

Assay [6] concerns the target Cellular tumor antigen p53 (Homo sapiens) (UniProt P04637). The experiment in a line: ATG_p53_CIS: Attagene CIS-FACTORIAL HepG2 Assay for human p53 Transcription Factor (AID 2282994). The following applies: HepG2 p53 cis-element reporter, Attagene mRNA; actives raise or lower the signal. The method in brief: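 Using HepG2 hepatoma cells carrying cis-acting multiplexed reporters, mRNA induction is detected after a 24 h exposure. Gain- and loss-of-signal responses are fitted relative to DMSO-treated cells.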

Assay [7] in a line: BSK_3C_TissueFactor: BioMAP Diversity Plus: 3C Assay for Tissue Factor Biomarker Activity (AID 2282997). The note with it: BioMAP 3C HUVEC, tissue factor biomarker readout; actives raise or lower the signal. The method in brief: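 Primary human umbilical vein endothelial cells in the 3C system were exposed to test chemical for 24 h, then Tissue Factor measured by ELISA. Activity was fitted bidirectionally against DMSO as negative control and baseline.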

Assay [8] in a line: BSK_3C_uPAR: BioMAP Diversity Plus: 3C Assay for Urokinase-type plasminogen activator receptor (uPAR) Biomarker Activity (AID 2282998). The following applies: BioMAP 3C HUVEC, uPAR biomarker ELISA; actives raise or lower the signal. In short, it runs like this:
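Values derive from bidirectional curve fitting relative to DMSO, which served as baseline of activity. uPAR was measured by ELISA in human umbilical vein endothelial primary cultures 24 h after compound addition.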
(In general: An ELISA detects its analyte on a solid surface through an enzyme-linked reagent.)

Assay [9] in a line: BSK_3C_VCAM1: BioMAP Diversity Plus: 3C Assay for Vascular cell adhesion molecule 1 (VCAM1) Biomarker Activity (AID 2282999). The following applies: BioMAP 3C HUVEC, VCAM1 ELISA, cytokine-stimulated; actives raise or lower the signal. The method in brief:
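Endothelial cells from human umbilical vein are treated with test chemical. At 24 h, VCAM-1 is measured by ELISA, and responses in either direction are fitted relative to DMSO.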

Assay [10] in a line: BSK_4H_Eotaxin3: BioMAP Diversity Plus: 4H Assay for Eotaxin 3 Biomarker Activity (AID 2283000).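 For outcome: CCL26 protein level quantified by ELISA in parallel with SRB cytotoxicity check.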 The following applies: primary human endothelial cells (HUVEC); actives raise or lower the signal. In short, it runs like this: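 HUVEC, 24 h post-dose, ELISA for Eotaxin-3/CCL26. Gain or loss of signal fitted bidirectionally vs DMSO baseline.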
For assay [11], the target named is human Peroxisome Proliferator-activated Receptor alpha (PPARa), PPARA (gene 5465) (UniProt Q07869). In words: ATG_PPARa_TRANS: Attagene TRANS-FACTORIAL HepG2 Assay for human Peroxisome Proliferator-activated Receptor alpha (PPARa) (AID 2283001; active = hit-call score of the fitted dose curve at least 0.9, where 1 is the maximum;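 for AC50: potency for gain of reporter signal over DMSO so agonist or activator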). The method in brief: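 Reporter transcripts from GAL4-UAS units in transfected HepG2 were quantified 24 h after dosing. Detection used reverse transcription, PCR, fluorescent primer extension and capillary electrophoresis, with DMSO as baseline.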

Read-out in assay [12]: Intercellular Adhesion Molecule 1 (ICAM1), ICAM1 (gene 3383)
The experiment in a line: BSK_3C_ICAM1: BioMAP Diversity Plus: 3C Assay for Intercellular Adhesion Molecule 1 (ICAM1) Biomarker Activity (AID 2283003). The following applies: primary human endothelial cells (HUVEC); actives raise or lower the signal. In short, it runs like this:
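Human vascular endothelial primary cells, 3C conditions, 24 h treatment. ICAM-1 by ELISA.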

In assay [13] the target is Retinoic acid receptor alpha (Homo sapiens) (UniProt P10276). In words: ATG_RARa_TRANS: Attagene TRANS-FACTORIAL HepG2 Assay for human Retinoic Acid Receptor alpha (RARa) (AID 2283005; active = hit-call score of the fitted dose curve at least 0.9, where 1 is the maximum). The method in brief: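 Reporter transcripts, measured by RT-PCR with fluorescent labeling and capillary electrophoresis after 24 h dosing, reflect activity of an exogenous human RARa–GAL4 fusion in transiently transfected HepG2. Fitted for increase relative to DMSO.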

The nature of assay [14]: BSK_3C_Proliferation: Cell Proliferation Assessment in the BioMAP Diversity Plus: 3C Assay (AID 2283006).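 For AC50: potency may reflect either rise or fall in cell number versus DMSO.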 The note with it: primary human endothelial cells (HUVEC). In short, it runs like this: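 Proliferation of human vascular endothelial primary cells after 48 h dosing, quantified as SRB-stained protein at 560 nm relative to DMSO.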
Assay [15] has as its target Peroxisome proliferator-activated receptor gamma (Homo sapiens) (UniProt P37231). In words: ATG_PPARg_TRANS: Attagene TRANS-FACTORIAL HepG2 Assay for human Peroxisome Proliferator-activated Receptor-gamma (PPARg) (AID 2283007; active = hit-call score of the fitted dose curve at least 0.9, where 1 is the maximum). In short, it runs like this: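 HepG2 cells are transiently transfected with GAL4-UAS reporter units driven by chimeric NR-Gal4 fusions and dosed for 24 h. Reporter mRNA is quantified by RT-PCR, 6-FAM labelling, HpaI digestion and capillary electrophoresis. Induction is scored against DMSO.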

In assay [16] the target is Nuclear receptor subfamily 1 group I member 2 (Homo sapiens) (UniProt O75469). The experiment in a line: ATG_PXR_TRANS: Attagene TRANS-FACTORIAL HepG2 Assay for human Pregnane X Receptor (PXR) (AID 2283008; active = hit-call score of the fitted dose curve at least 0.9, where 1 is the maximum). The method in brief: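 Fluorescence intensity of FAM-labelled, HpaI-digested reporter amplicons, separated by capillary electrophoresis, quantifies induction. HepG2 cells with PXR-Gal4 trans-reporter system were exposed 24 h; DMSO defines baseline.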

Assay [17] deals with human Peroxisome Proliferator-activated Receptor delta (PPARd), PPARD (gene 5467) (UniProt Q03181). In words: ATG_PPARd_TRANS: Attagene TRANS-FACTORIAL HepG2 Assay for human Peroxisome Proliferator-activated Receptor delta (PPARd) (AID 2283002; active = hit-call score of the fitted dose curve at least 0.9, where 1 is the maximum). In short, it runs like this:
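Read-out is induced reporter mRNA, quantified by RT-PCR with fluorescent labelling and capillary electrophoresis after 24 h dosing. Cells are HepG2 transiently carrying multiple GAL4-UAS reporter units driven by exogenous NR-GAL4 chimeras; DMSO serves as baseline.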

Assay [18] deals with human Retinoic Acid Receptor beta (RARb), RARB (gene 5915) (UniProt P10826). The experiment in a line: ATG_RARb_TRANS: Attagene TRANS-FACTORIAL HepG2 Assay for human Retinoic Acid Receptor beta (AID 2283004; active = hit-call score of the fitted dose curve at least 0.9, where 1 is the maximum). The method in brief:
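HepG2 cells transiently transfected with multiplexed GAL4-UAS reporter units expressing chimeric NR–Gal4 fusions; 24 h compound exposure. Reporter mRNA quantified by RT-PCR, 6-FAM labelling, HpaI digestion and capillary electrophoresis; gain-of-signal fitted against DMSO baseline.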

For assay [19], the target named is human Retinoic Acid Receptor gamma (RARg), RARG (gene 5916) (UniProt P13631). The experiment in a line: ATG_RARg_TRANS: Attagene TRANS-FACTORIAL HepG2 Assay for human Retinoic Acid Receptor gamma (RARg) (AID 2283009; active = hit-call score of the fitted dose curve at least 0.9, where 1 is the maximum;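 for AC50: AC50 is for reporter induction above DMSO meaning RARg activation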). The method in brief: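 HepG2, RARg-GAL4 TRANS system, 24 h exposure; reporter mRNA by RT-PCR + CE fluorescence; increase over DMSO.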
Assay [20] has as its target human RAR-related Orphan Receptor beta (RORb), RORB (gene 6096) (UniProt Q92753). The experiment in a line: ATG_RORb_TRANS: Attagene TRANS-FACTORIAL HepG2 Assay for human RAR-related Orphan Receptor beta (RORb) (AID 2283010; active = hit-call score of the fitted dose curve at least 0.9, where 1 is the maximum). In short, it runs like this:
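In this TRANS-format test, human HepG2 cells express chimeric NR-Gal4 fusion proteins driving GAL4-UAS reporters. After 24 h dosing, reporter transcripts are measured by fluorescent RT-PCR/capillary electrophoresis, with DMSO as negative control.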

Retinoic acid receptor alpha (Homo sapiens), sequence (P10276 whole entry, looked up, the tested form may be a part): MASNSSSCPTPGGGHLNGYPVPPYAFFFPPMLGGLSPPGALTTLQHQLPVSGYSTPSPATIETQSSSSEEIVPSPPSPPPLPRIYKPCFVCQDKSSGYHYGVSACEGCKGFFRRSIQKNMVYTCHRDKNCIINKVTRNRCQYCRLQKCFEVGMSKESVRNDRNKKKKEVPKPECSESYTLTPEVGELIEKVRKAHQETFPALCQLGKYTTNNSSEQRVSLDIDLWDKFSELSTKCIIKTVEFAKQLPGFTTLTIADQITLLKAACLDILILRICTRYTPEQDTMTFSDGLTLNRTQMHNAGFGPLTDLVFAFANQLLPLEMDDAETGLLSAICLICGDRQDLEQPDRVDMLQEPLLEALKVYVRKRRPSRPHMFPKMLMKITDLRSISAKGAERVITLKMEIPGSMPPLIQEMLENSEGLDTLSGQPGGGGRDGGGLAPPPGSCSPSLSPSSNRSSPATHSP
Nuclear receptor subfamily 1 group I member 2 (Homo sapiens), sequence (O75469 whole entry, looked up, the tested form may be a part): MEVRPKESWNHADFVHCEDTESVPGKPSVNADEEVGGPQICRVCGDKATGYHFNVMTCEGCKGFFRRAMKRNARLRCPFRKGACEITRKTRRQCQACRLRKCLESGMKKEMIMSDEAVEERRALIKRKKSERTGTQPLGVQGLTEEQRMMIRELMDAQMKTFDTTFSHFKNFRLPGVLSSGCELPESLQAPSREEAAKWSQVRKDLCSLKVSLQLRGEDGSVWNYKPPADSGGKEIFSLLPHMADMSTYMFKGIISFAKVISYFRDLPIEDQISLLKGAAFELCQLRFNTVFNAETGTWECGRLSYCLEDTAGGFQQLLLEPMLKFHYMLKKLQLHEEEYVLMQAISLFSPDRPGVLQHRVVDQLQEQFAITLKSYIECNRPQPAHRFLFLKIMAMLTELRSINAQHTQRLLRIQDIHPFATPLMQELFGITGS
human Peroxisome Proliferator-activated Receptor delta (PPARd), PPARD (gene 5467), sequence (Q03181 whole entry, looked up, the tested form may be a part): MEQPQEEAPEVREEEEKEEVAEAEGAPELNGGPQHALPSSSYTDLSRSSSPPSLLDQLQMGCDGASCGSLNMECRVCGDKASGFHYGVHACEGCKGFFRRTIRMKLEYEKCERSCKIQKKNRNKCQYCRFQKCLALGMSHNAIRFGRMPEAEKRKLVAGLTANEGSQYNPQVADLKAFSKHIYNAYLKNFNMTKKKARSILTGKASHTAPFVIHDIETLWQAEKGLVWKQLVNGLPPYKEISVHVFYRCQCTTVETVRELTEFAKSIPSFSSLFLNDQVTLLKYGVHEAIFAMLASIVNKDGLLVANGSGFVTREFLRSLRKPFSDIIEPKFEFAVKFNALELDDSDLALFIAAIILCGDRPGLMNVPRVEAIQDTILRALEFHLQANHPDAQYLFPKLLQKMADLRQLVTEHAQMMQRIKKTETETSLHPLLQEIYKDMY
human Retinoic Acid Receptor gamma (RARg), RARG (gene 5916), sequence (P13631 whole entry, looked up, the tested form may be a part): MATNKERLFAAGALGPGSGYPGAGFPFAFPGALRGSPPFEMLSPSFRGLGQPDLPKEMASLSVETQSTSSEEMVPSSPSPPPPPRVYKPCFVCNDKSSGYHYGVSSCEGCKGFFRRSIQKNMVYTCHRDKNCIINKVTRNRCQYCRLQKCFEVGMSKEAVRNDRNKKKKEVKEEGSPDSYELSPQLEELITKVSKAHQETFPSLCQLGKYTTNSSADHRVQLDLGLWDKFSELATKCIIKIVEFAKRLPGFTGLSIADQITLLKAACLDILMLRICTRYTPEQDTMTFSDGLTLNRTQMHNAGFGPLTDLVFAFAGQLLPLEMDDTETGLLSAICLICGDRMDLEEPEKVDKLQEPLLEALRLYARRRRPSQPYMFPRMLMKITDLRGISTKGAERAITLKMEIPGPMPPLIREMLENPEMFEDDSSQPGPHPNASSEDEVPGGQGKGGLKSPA
Myc proto-oncogene protein (Homo sapiens), sequence (P01106 whole entry, looked up, the tested form may be a part): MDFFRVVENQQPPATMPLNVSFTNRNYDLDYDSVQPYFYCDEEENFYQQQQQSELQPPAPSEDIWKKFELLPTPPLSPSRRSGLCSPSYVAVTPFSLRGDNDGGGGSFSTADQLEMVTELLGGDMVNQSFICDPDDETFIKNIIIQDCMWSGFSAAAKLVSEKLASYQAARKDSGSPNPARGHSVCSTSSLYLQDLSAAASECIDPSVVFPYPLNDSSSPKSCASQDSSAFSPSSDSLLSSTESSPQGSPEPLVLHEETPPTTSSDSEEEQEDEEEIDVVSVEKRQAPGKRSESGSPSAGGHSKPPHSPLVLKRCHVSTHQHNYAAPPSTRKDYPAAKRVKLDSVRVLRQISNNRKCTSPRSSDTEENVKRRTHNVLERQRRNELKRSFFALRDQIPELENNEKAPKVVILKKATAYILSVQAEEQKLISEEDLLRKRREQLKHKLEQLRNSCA
Peroxisome proliferator-activated receptor gamma (Homo sapiens), sequence (P37231 whole entry, looked up, the tested form may be a part): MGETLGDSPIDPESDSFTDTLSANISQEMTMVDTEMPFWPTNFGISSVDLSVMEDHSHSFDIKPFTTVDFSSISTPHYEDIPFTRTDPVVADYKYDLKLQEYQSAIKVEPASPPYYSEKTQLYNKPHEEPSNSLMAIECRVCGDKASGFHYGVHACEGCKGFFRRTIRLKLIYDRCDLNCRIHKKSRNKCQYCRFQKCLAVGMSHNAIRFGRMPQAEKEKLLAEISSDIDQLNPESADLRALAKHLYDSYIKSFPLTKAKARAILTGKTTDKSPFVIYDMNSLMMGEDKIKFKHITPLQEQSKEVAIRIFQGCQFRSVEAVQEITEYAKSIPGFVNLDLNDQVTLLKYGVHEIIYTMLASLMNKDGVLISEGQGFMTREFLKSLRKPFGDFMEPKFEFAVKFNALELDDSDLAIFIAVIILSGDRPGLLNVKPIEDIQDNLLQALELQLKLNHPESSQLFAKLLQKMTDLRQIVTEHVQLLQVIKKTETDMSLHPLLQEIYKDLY
Cellular tumor antigen p53 (Homo sapiens), sequence (P04637 whole entry, looked up): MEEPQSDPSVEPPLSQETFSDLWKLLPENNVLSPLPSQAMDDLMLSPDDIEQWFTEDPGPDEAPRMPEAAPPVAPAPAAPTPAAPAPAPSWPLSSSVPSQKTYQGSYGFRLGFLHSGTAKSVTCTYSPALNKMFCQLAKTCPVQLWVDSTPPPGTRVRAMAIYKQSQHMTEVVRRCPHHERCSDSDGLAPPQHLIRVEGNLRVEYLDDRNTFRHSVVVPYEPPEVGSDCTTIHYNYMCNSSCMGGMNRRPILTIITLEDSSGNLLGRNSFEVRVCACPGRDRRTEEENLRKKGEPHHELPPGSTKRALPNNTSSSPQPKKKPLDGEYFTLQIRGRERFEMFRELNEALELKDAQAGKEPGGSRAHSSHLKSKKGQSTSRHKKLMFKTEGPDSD
human RAR-related Orphan Receptor beta (RORb), RORB (gene 6096), sequence (Q92753 whole entry, looked up, the tested form may be a part): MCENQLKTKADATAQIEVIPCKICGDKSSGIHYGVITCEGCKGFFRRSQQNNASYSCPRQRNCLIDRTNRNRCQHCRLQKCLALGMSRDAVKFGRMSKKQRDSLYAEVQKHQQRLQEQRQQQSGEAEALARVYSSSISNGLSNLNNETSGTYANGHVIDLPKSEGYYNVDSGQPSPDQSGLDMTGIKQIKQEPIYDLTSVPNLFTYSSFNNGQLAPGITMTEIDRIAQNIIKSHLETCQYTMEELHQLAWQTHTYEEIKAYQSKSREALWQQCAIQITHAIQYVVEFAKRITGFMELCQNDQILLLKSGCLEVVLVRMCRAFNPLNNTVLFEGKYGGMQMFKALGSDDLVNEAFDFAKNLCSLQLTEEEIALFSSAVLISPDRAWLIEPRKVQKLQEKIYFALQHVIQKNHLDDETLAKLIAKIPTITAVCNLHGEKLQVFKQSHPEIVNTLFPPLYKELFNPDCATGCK
human Retinoic Acid Receptor beta (RARb), RARB (gene 5915), sequence (P10826 whole entry, looked up, the tested form may be a part): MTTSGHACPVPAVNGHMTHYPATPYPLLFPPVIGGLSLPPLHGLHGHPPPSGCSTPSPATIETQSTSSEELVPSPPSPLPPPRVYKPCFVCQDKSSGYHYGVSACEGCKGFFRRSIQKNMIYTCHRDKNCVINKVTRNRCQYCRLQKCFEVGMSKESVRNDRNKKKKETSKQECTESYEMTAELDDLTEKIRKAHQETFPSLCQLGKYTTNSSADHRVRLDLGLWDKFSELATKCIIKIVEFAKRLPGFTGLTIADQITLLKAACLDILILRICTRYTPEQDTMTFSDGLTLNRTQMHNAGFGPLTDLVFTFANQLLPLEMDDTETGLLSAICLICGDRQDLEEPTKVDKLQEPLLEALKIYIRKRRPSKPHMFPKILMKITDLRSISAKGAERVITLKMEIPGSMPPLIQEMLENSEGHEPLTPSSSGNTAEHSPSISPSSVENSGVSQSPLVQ
human Peroxisome Proliferator-activated Receptor alpha (PPARa), PPARA (gene 5465), sequence (Q07869 whole entry, looked up, the tested form may be a part): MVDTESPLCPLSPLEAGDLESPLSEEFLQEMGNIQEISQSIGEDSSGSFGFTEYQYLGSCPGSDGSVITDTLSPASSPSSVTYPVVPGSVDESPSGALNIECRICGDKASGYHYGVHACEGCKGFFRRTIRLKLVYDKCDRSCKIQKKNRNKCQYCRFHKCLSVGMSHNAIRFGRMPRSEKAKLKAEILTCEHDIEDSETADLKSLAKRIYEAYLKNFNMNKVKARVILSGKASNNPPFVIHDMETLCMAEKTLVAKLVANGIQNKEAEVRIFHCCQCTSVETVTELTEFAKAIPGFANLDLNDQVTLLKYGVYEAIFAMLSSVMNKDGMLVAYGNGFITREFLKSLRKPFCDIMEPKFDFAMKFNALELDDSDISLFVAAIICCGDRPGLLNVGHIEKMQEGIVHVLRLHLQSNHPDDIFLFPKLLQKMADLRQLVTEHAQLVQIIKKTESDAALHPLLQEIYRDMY

Take `CCCCCCCCOC(=O)c1ccccc1C(=O)OCCCCCCCC`: the molecule was classed as inactive in [1], in assay [2], in [3], in [4], in assay [5] and in assay [6]. In addition, the result in [7], in assay [8], in [9], in [11], in [12] and in [13] was inactive. Further, the outcome in assay [14] and in assay [16] was inactive. Further, the figures for the AC50 in assay [10] and in [15] were 14 µM (active) and 38.4 µM (active), respectively.
On to `Clc1ccc(Cl)cc1`, for which the call in assay [1], in assay [2], in [3], in assay [4], in [5] and in [6] was inactive. The outcome in assay [7], in [8], in assay [9], in assay [10], in assay [11] and in [17] was inactive. The outcome in assay [12], in assay [18], in assay [14], in assay [15], in assay [16] and in assay [19] was inactive. Besides, the molecule was classed as inactive in [20].
`CCC(C)c1cc([N+](=O)[O-])cc([N+](=O)[O-])c1O` (configuration not stated): the outcome in assay [1], in [2], in [3], in assay [6], in assay [7] and in assay [17] was inactive. The result in assay [12], in assay [13] and in [19] was inactive. The AC50 (usually the midpoint of the concentration-response curve, whichever way the signal moves) in assay [4] is 14.1 µM (active); in assay [5] it was 16.4 µM (active); in [8], 9.09 µM (active); in [9], 8.86 µM (active); in assay [10] it was 11.3 µM (active); in assay [11], 49.6 µM (active). The AC50 in assay [14] was 8.95 µM (active); in assay [15], 17.3 µM (active); in [16], 26.9 µM (active).
Regarding `ClC1=C(Cl)[C@]2(Cl)[C@@H]3[C@H]4C[C@H]([C@@H]5O[C@H]45)[C@@H]3[C@@]1(Cl)C2(Cl)Cl`, the call in [1], in assay [2], in assay [3], in assay [4], in assay [5] and in [6] was inactive. The result in assay [7], in [8], in assay [9], in assay [10], in assay [11] and in [12] was inactive. Further, the molecule was called inactive in assay [13], in assay [15] and in assay [16]. The AC50 in assay [18] was 0.859 µM (active); in assay [14], 8.62 µM (active); in assay [19], 0.937 µM (active).
`NS(=O)(=O)C(F)(F)C(F)(F)C(F)(F)C(F)(F)C(F)(F)C(F)(F)C(F)(F)C(F)(F)F`: the AC50 in assay [1] was 44.3 µM (active) and 37.1 µM (active) and 50 µM (active); in assay [2], 27.6 µM (active); in assay [3] it was 60.1 µM (active) and 253 µM (active); in assay [4], 28.9 µM (active) and 268 µM (active) and 15.4 µM (active); in assay [5], 50 µM (active); in assay [6], 112 µM (active). The AC50 in assay [7] was 30.2 µM (active) and 49.5 µM (active) and 52.9 µM (active); in assay [8], 29.9 µM (active) and 42.3 µM (active) and 44.1 µM (active); in assay [9] it was 35.2 µM (active) and 55 µM (active) and 55.3 µM (active); in [10] it was 30.6 µM (active) and 46.8 µM (active) and 54 µM (active); in [11], 88.4 µM (active); in assay [12] it was 56.8 µM (active) and 51.5 µM (active). Besides, the concentration at half-maximal activity (AC50) in assay [14] was 30.3 µM (active) and 38.9 µM (active); in assay [15], 100 µM (active) and 59 µM (active) and 41.8 µM (active). In addition, the call in [2], in assay [3], in [5], in [6], in [11] and in assay [17] was inactive. For the same molecule, the result in [12], in [18], in assay [13], in assay [16], in assay [19] and in [20] was inactive.
